aSyn UTR act: Activators working through SNCA 5'UTR binding (MLPCN); 300,000 tested, 7.1% active; alpha-synuclein 5'UTR reporter, activators screen; activity score, % (tested at 7.5 µM), hits read low; in the data active means activity score below about -60%
Numbers stand for hits; - = inactive. Not all results are given here.

SMILES | aSyn UTR act
Cc1nnc(SCc2ccc3c(c2)OCO3)s1 | -72
O=C(c1ccco1)N1CCN(C(=O)N2c3ccccc3Sc3ccccc32)CC1 | -
COc1ccc(CC(=O)c2ccc(OC3OC(CO)C(O)C(O)C3O)cc2O)cc1 (stereo not given) | -68.7
C/C(=N\NC(=O)C1CCCN(S(=O)(=O)c2ccccc2)C1)c1ccccn1 (stereo not given) | -
Cc1nnc(SCC(=O)c2cc(C)n(C3CC3)c2C)s1 | -146
CN(C)C(CNC(=O)c1cc2ccccc2oc1=O)c1ccccc1 (stereo not given) | -162
O=C1Nc2ccccc2S/C1=C/c1cccs1 | -68
COc1ccc(/C=N/Nc2nccnc2Cl)c(OC)c1 | -110.8
Cc1ccc2nc(-c3cccnc3SCC(=O)N3c4ccccc4CC3C)[nH]c2c1 (stereo not given) | -80
O=C(NC1=NCCS1)c1sc2cc(Cl)cc(Cl)c2c1Cl | -63.8
CCN(CC)CCSc1nnc2c3ccccc3n(CCc3ccccc3)c2n1 | -106
O=C(/C=C1\NCC2c3ccccc3CCN2C1=O)c1ccccc1 (stereo not given) | -155.7
C/C(=N\OC(=O)NC(C)C)c1sc(-c2ccc(Cl)cc2)nc1C | -154
CCC(C)c1ccc(NC(=O)C2CC3CCC2C3)cc1 (stereo not given) | -99
CC(=O)c1ccc(-n2c(C)ccc2-c2ccccc2)cc1 | -109
OCCN(/C=N/c1nc(-c2ccc(Br)cc2)cs1)CCO | -93.2
Cn1cccc1-c1nc2ccc(NC(=O)c3ccccc3)cc2[nH]1 | -124
COc1ccc(OC(=O)c2ccc(Cl)cc2)c(C(C)=O)c1 | -78
Cc1c(OCc2ccccc2)c(=O)ccn1Cc1ccccc1 | -110.8
N/C(=N\OC(=O)c1cc([N+](=O)[O-])ccc1Cl)c1cccnc1 | -
CCc1ccc(NC(=O)Nc2ccon2)cc1 | -136.0
CN1CCN(c2ccc(NC(=O)N3CCc4ccccc43)cc2)CC1 | -
Cc1cc(/C=C(\C#N)C(=O)Nc2ccccc2F)c(C)[nH]1 | -129
Cc1ccc(N=Cc2c(O)[nH]c3ccccc23)c([N+](=O)[O-])c1 | -169.2
Cc1cccc(-c2noc(CCc3ccccc3)n2)c1 | -121
SMILES | aSyn UTR act
Brc1ccc(-c2cn3nc4c(nc3n2)CCCC4)cc1 | -
CC(C)(C)c1ccc(Cn2c(=N)n(CC(O)c3ccco3)c3ccccc32)cc1 (stereo not given) | -
CC(=Nc1ccc(Br)cc1)c1sc2ccccc2c1O | -125.0
O=C1c2cccc3cccc(c23)C(=O)N1CCc1ccccc1 | -246
COc1cccc(/C=N/Nc2ncnc3scc(-c4ccccc4)c23)c1O | -
O=C(NCc1nnnn1-c1ccc(F)cc1)c1ccc([N+](=O)[O-])o1 | -135.6
Cn1c(CSc2nc3ccccc3s2)nc2ccccc21 | -140
O=C(Nc1cnn(Cc2ccc(F)cc2)c1)c1noc2c1CCCC2 | -105
Cc1ccccc1N=C1Nc2ccccc2CS1 | -134.0
Brc1ccc2oc(-c3ccn[nH]3)cc2c1 | -175
Cc1cccc(NC(=O)c2ccccn2)c1C | -112
CCOc1cccc(C(=O)Nc2nccs2)c1 | -173
C/C(=N/NC(=O)c1cccs1)c1ccco1 | -100
O=C(Nc1nc2ccccc2s1)c1cc2c(s1)-c1ccccc1OC2 | -176.9
Cc1ccc(NC(=O)/C(Cl)=C/c2ccccc2)cc1C | -155.5
Cc1ccccc1/C(N)=N/OC(=O)/C=C/c1ccccc1 | -178
N/C(=N\OC(=O)c1ccccc1)c1ccncc1 | -122
Fc1ccc(-c2nnc(NC3=NCCCCC3)o2)cc1 | -
c1ccc2nc(-c3ccc4c(c3)OCO4)ccc2c1 | -81.4
Nc1nc(CSc2ncn(-c3ccccc3)n2)cs1 | -154
Cc1c(C)n(CCc2ccccc2)c2ncnc(NCCCO)c12 | -141
Cc1cccnc1NC(=O)/C=C/c1ccc2c(c1)OCO2 | -151
CC(=O)c1ccc(OCc2cc(C(=O)NC(C)c3cnn(C)c3)no2)cc1 (stereo not given) | -87
O=C(Nc1cccnc1)c1cc(-c2cc(Cl)ccc2O)n[nH]1 | -219
COc1ccc(O)c(-c2cc(-c3cccc(Br)c3)n[nH]2)c1 | -132
SMILES | aSyn UTR act
CC(=O)c1cccc(NC(=S)NC(=O)c2cccc(Cl)c2)c1 | -159.7
C(=C\c1ccccc1)/C=N/Nc1nc2ccccc2[nH]1 | -275
O=C(CCc1ccccc1)Nc1ccccc1F | -135
COCCCNC(=O)c1ccc2nc(Cc3ccc(OC)cc3)oc2c1 | -95
O=C(Nc1ccc2c(c1)CCC2)C1CCCN(c2ncccn2)C1 (stereo not given) | -157
COC(=O)c1ccc(OCC(=O)c2ccccc2)cc1 | -133.2
CN(C(=O)c1cc2c(=O)n3ccccc3nc2n1C)C1CCCCC1 | -89.6
Nc1c(C(=O)c2ccc(Br)s2)oc2ccccc12 | -149
O=C(NCc1ccccc1)C(=O)Nc1cccc(C(=O)O)c1 | -
COc1ccccc1-n1cnc2sc(-c3ccccc3)cc2c1=O | -142
O=C(Nc1ccc2c(c1)OCO2)N1CCOCC1 | -83.5
CC(=O)c1sc(NC(=O)c2ccco2)nc1-c1ccccc1 | -115
COc1cccc(C(=O)Nc2ccc(C(=O)c3ccccc3)cc2)c1 | -94
CCNC(=O)O/N=C(\C)c1sc(-c2ccc(Cl)cc2)nc1C | -77
C#CCN1C(=O)S/C(=C\c2ccc(-c3ccc(C(=O)O)cc3C)o2)C1=O | -191
O=C(c1ccco1)N1CCn2c1nc1ccccc12 | -124
COC(=O)c1ccnc(SCC(=O)c2ccccc2)c1 | -117
CCCCNc1nc(N)nc(-c2cc(Cl)ccc2O)n1 | -67
CCOC(=O)C1(Cc2ccccc2Cl)CCN(C(=O)c2cnccn2)CC1 | -125.0
N/C(=N\OC(=O)Cc1ccc(-c2ccccc2)cc1)c1ccccn1 | -66
CCC1=Nc2cc(C(=O)NCc3ccco3)ccc2Sc2ccc(C)cc21 | -
Clc1ccc(Cc2noc(-c3cccs3)n2)cc1 | -132
O=C(CN1C(=O)c2ccccc2S1(=O)=O)c1ccccc1F | -
CCOC(=O)c1ccc(NC(=O)C2CCCO2)cc1 (stereo not given) | -99
Cc1ccc(NC(=O)c2ccc3c(=O)n4c(nc3c2)CCCCC4)nc1 | -72
SMILES | aSyn UTR act
CCSc1nc(-c2ccccc2)nc(C(Cl)Cl)n1 | -
Cc1ccc2nc(-c3ccc(-c4cccc(Cl)c4)cc3)c(NCc3ccccc3)n2c1 | -68
COc1cc(C2CC(c3cccs3)=NN2C(=O)CCl)ccc1OC(F)F (stereo not given) | -
c1cncc(-c2noc(C34CC5CC(CC(C5)C3)C4)n2)c1 | -86.9
Cc1ccc(-c2nc3ccccc3o2)cc1NC(=S)NC(=O)c1cc2ccccc2o1 | -111.3
Nc1cc(C(F)(F)F)ccc1OCC1CCCO1 (stereo not given) | -90.9
Cc1ccc(-n2cnc3c(sc4nccc(N(C)C)c43)c2=O)cc1 | -132
Cc1c(N/N=C(\C#N)C(=O)c2ccc(Cl)cc2)c(=O)n(-c2ccccc2)n1C | -
Cc1ccc(C(=O)NCCCc2ccccc2)s1 | -136.8
Cc1c(C(=O)Nc2nc3ccccc3[nH]2)cccc1[N+](=O)[O-] | -167
Nc1c(-c2ccc(Cl)cc2)cnn1-c1cccc([N+](=O)[O-])c1 | -134
Oc1cccc(NC(=S)N=Nc2c(O)[nH]c3ccccc23)c1 | -158.2
O=C(NCCc1ccccc1)c1c[nH]c2c(F)cccc2c1=O | -93.5
CN1CCCC1CCNc1ccc2sc3ccccc3c(=O)c2c1 (stereo not given) | -114.0
CCOC(=O)N1CCN(c2ccc(C(=O)c3ccccc3)cc2F)CC1 | -99
N#CCCN1CCN(C(=S)c2ccc(-c3cccc(Cl)c3)o2)CC1 | -89
O=C(Nc1cnc2sccn2c1=O)c1ccccc1Cl | -180

Screening data deposited in PubChem by Broad Institute.
